According to PubChem BioAssay AID435030 (The Scripps Research Institute Molecular Screening Center, 2010):
The campaign covered roughly 330,000 compounds. About 940 (0.28%) were called active. Cut-off read from the data, not from the text of the source: active = inhibition above about 12%; inactive = the rest. This excerpt belongs to a sample that is enriched for actives.

assay: reduced growth of AddAB-expressing E. coli cells – absorbance, AddAB inhibitor project, primary screen (AID 435030);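 note: 0% = vehicle wells of infected cells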; details: E. coli expressing H. pylori AddAB, at 11.9 µM, stronger effect = higher value

| Structure (SMILES) | inhibition |
| --- | --- |
| CCn1cc(C(=O)NCCC(=O)NCCO)c(=O)c2cc3c(cc21)OCO3 | -2.55% (inactive) |
| CCOC(=O)c1sc(/N=C/C2=C(O)CC(C)(C)CC2=O)c(C(=O)OCC)c1C | -0.77% (inactive) |
| COC(=O)N/N=C/c1cn(CCCOc2ccc(C)cc2)c2ccccc12 | 3.22% (inactive) |
| NS(=O)(=O)c1cccc(NC(=O)COC(=O)c2cc([N+](=O)[O-])ccc2N2CCCC2)c1 | 0.9% (inactive) |
| Cc1ccc(NC(=O)CN(C)C(=O)COC(=O)C(C)(C)Oc2ccc(Cl)cc2)cc1 | 1.52% (inactive) |
| O=C(NC(=O)N1CCSCC1)c1c(Cl)cccc1Cl | 1.83% (inactive) |
| Cc1ccc(Sc2ccncc2S(N)(=O)=O)cc1 | 4.14% (inactive) |
| CC1=C(C(=O)OCc2ccccc2)C(c2ccco2)n2ncnc2N1 (centres undefined) | 14.7% (active) |
| Cc1cccc(NC(=O)Cn2cc(C(=O)c3ccco3)c3ccccc32)c1 | 13.8% (active) |
| Cc1ccc(S(=O)(=O)N2[C@@H](c3cccc4ccccc34)C(C(=O)O)=C[C@H]2C(C)(C)C)cc1 | -0.17% (inactive) |
| O=C(NCC1CCCO1)C(C(=O)c1ccccc1)n1cc(Cl)ccc1=O (centres undefined) | 99.8% (active) |
| COc1nc(N(C)C)nc(N2CC(=O)N(CCNS(=O)(=O)c3ccc(C)cc3)C2=N)n1 | -0.32% (inactive) |
| Cc1noc(C)c1C(=O)OC(C)C(=O)Nc1ccc2c(c1)OCO2 (centres undefined) | 1.01% (inactive) |
| CNC(C)C#Cc1ccc2sc3cc(OC)c(OC)cc3c(=O)c2c1 (centres undefined) | 3.07% (inactive) |
| Cc1ccc(C(=O)N/C(=C\c2cccs2)C(=O)NCCc2ccccn2)cc1C | -1.59% (inactive) |
| C=CC1=C(C(=O)O)N2C(=O)[C@@H](NC(=O)/C(=N\OCC(=O)O)c3csc(N)n3)[C@H]2SC1 | 99.5% (active) |
| CCOc1ccc(C(C)=O)cc1COC(=O)CNC(=O)c1cccs1 | 3.06% (inactive) |
| NC(=O)NCCCC(=O)O | 4.03% (inactive) |
| Cc1noc(NS(=O)(=O)c2ccc(NC(=O)C34CCC(CC3)C4)cc2)c1C | 1.62% (inactive) |
| C=CCOc1cccc(CNCc2cccnc2)c1 | 4.34% (inactive) |

| Structure (SMILES) | inhibition |
| --- | --- |
| Cc1ccccc1OCC(=O)NNC(=O)c1cc(S(=O)(=O)N(C)C)ccc1N1CCCC1 | -1.04% (inactive) |
| CCn1cc(S(=O)(=O)c2cccc(C)c2)c(=O)c2cc(F)c(N3CCN(C)CC3)cc21 | -1.64% (inactive) |
| O=C(c1n[nH]c2c1CCC2)N1CCCC(Nc2cccc(F)c2)C1 (centres undefined) | 2.86% (inactive) |
| CC(=O)NN1C(=O)c2ccccc2NC1c1ccccc1 (centres undefined) | 0.33% (inactive) |
| CC(C)(C)NC(=O)COC(=O)c1cc(Cl)ccc1[N+](=O)[O-] | 57.9% (active) |
| O=C(C1=C(O)C(=O)N(CCOCCO)C1c1ccccn1)c1cccs1 (centres undefined) | -0.51% (inactive) |
| Cc1cnc(NC(=O)c2ccccn2)s1 | -4.66% (inactive) |
| CCOc1cccc(/C=N/NC(=S)NCCN2CCOCC2)c1O | -0.42% (inactive) |
| CCOC(=O)C1=NOC(Cn2cc(C(C)=O)c(=O)[nH]c2=O)C1 (centres undefined) | 3.64% (inactive) |
| O=C(CCCN1C(=O)CCC1=O)Nc1ccc(Cl)c(C(F)(F)F)c1 | 2.75% (inactive) |
| Cc1nn(C)c(C)c1Sc1ccccc1N | -0.51% (inactive) |
| CC(=O)Nc1ccc(NC(=O)CC2CCCC2)cc1 | 3.59% (inactive) |
| COC(=O)c1cc(S(=O)(=O)N2CCC(C(N)=O)CC2)oc1C | -2.11% (inactive) |
| O=C(O)c1cccc(NC(=S)N/N=C/c2c[nH]c3ccccc23)c1 | 3.31% (inactive) |
| Cc1ccc(NC(=O)C(C)Sc2nnc(C3CC3)n2C2CC2)cc1S(=O)(=O)N1CCOCC1 (centres undefined) | -0.26% (inactive) |
| CCCCNC(=O)C1(c2ccc(OC)cc2)CCOCC1 | 0.97% (inactive) |
| CCOc1ccccc1NC(=O)COc1ccc(S(=O)(=O)N2CCCC2)cc1 | 2.68% (inactive) |
| CN(NC(=O)C1CC(=O)N(c2ccccc2)C1)C1=NS(=O)(=O)c2ccccc21 (centres undefined) | 1% (inactive) |
| CC(=O)Nc1ccc(CN2CCN(Cc3ccc(F)c(F)c3)C(CCO)C2)cc1 (centres undefined) | 2.22% (inactive) |
| Cc1occc(=O)c1OCc1c(Cl)cccc1Cl | -0.74% (inactive) |

| Structure (SMILES) | inhibition |
| --- | --- |
| CC1(C)CC(N2CCN(C(c3ccccc3)c3ccccc3)CC2)=CC(=[N+]2CCCCC2)C1 | 1.52% (inactive) |
| CSCCC(NC(=O)c1cc([N+](=O)[O-])cc([N+](=O)[O-])c1)c1nc2ccccc2[nH]1 (centres undefined) | 2.67% (inactive) |
| CC1CCCN(C(=O)c2ccc3c(c2)C(=O)N(CCC2=CCCCC2)C3=O)C1 (centres undefined) | 22.9% (active) |
| Cc1onc(NC(=O)c2ccc([N+](=O)[O-])o2)c1Br | 9.34% (inactive) |
| COc1ccc(Br)cc1/C=N/Nc1ccc(Cl)c(C(=O)O)c1 | 1.8% (inactive) |
| Cc1cn(C2C=CC(CO)O2)c(=O)[nH]c1=O (centres undefined) | 20.5% (active) |
| O=c1ccc2c(-c3ccccc3S(=O)(=O)O)c3ccc(O)c(O)c3oc-2c1O | 22.5% (active) |
| Cc1cccc(NC(=O)c2ccc([N+](=O)[O-])o2)c1 | 38.2% (active) |
| COc1ccc(N2CCN(S(=O)(=O)CCNC(=O)C34CC5CC(CC(C5)C3)C4)CC2)cc1 | 3.21% (inactive) |
| O=C1Nc2cc(Cl)c(Cl)cc2N(O)N1c1cc(Cl)cc(Cl)c1 | -1% (inactive) |
| CCNc1nc(NC(C)C)nc(N2CC(=O)N(CC(=O)OCC)C2=N)n1 | -0.43% (inactive) |
| O=c1oc2c(Cl)cc(Cl)cc2cc1-c1nnc(Nc2ccccc2F)s1 | -1.06% (inactive) |
| O=C(Nc1ccc(OC(F)(F)F)cc1)c1ccc2c(c1)no[n+]2[O-] | 3.14% (inactive) |
| COc1cccc(NC(=O)C(Sc2nc3ccccc3c(=O)n2CC(C)C)c2ccccc2)c1 (centres undefined) | 2.26% (inactive) |
| N#Cc1ccc(OCCN2C(=O)NC3(CCSC3)C2=O)cc1 (centres undefined) | -2.01% (inactive) |
| O=C(NNC(=O)C1C2CCC(C2)C1C(=O)O)c1ccc(Cl)cc1 (centres undefined) | -0.52% (inactive) |
| CCOc1ccccc1NC(=O)C12CC3CC(C1)CC(c1ccc(C)cc1)(C3)C2 | 78.7% (active) |
| O=C1c2ccccc2NC(c2ccc(-c3cccc(Cl)c3)o2)N1O (centres undefined) | 21.1% (active) |
| COc1ccc(NC(=O)C(Br)C(C)C)cc1 (centres undefined) | 0.42% (inactive) |
